From PubChem BioAssay (EPA / NIEHS) come the findings set out here.

Assay [1] has as its target mouse Estrogen Receptor alpha (Era), Esr1 (gene 13982) (UniProt P19785). The experiment in a line: NVS_NR_mERa: NovaScreen (NVS) Nuclear Receptor Binding Assay for mouse Estrogen Receptor alpha (Era) (AID 2283378).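 Further: hit means loss of bound radioligand signal relative to DMSO.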 The method in brief:
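Filter radiodetection of radioligand displacement from extracted receptor protein, measured 18 h post-dose. Single 25 uM concentration in duplicate initially, with concentration-series follow-up. Binding loss fitted relative to DMSO.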

For assay [2], the target named is Agonist Androgen Response Element (ARE), AR (gene 367) (UniProt P10275). Put plainly: OT_AR_ARELUC_AG_1440: Odyssey Thera (OT) 24-hour CHO-K1 Luciferase Assay for Agonist Androgen Response Element (ARE) (AID 2283379). The method in brief: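 Readout: luciferase bioluminescence from CHO-K1 ARE-luc cells, measured 24 h post-dosing; agonism = increased mean luminescence vs DMSO controls, fitted in positive direction.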
Chain of Agonist Androgen Response Element (ARE), AR (gene 367) (P10275 whole entry, looked up): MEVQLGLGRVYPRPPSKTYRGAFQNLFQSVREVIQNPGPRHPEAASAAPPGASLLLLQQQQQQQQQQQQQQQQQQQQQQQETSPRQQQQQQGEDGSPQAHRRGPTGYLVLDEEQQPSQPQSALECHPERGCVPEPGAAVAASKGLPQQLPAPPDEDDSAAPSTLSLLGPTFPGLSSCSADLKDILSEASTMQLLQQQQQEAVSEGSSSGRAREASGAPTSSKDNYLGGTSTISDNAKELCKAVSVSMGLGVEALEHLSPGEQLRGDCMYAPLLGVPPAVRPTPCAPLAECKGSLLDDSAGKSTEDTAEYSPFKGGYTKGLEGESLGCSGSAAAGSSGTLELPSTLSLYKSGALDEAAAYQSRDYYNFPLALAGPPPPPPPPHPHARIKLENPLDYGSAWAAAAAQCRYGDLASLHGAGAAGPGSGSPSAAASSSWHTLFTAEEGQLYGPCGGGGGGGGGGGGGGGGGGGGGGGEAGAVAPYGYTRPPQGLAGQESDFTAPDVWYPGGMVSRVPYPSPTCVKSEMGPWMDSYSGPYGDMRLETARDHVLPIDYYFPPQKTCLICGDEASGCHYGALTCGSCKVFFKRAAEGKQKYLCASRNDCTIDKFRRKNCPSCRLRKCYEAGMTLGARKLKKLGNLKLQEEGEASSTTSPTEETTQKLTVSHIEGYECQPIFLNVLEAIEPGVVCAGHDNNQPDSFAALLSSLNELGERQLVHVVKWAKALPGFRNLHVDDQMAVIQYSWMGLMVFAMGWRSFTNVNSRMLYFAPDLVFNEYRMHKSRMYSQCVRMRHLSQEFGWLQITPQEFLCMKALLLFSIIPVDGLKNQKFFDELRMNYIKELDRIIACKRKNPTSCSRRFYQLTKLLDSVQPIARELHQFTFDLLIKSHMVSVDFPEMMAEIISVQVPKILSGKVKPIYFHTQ

For assay [3], the target named is Estrogen receptor beta (Homo sapiens) (UniProt Q92731). The experiment in a line: OT_ER_ERbERb_1440: Odyssey Thera (OT) 24-hour HEK293T Protein-Complementation Assay for Estrogen Receptor-beta/-beta Homodimer (AID 2283380).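 Further: fluorescence gain from ER beta LBD homodimer complementation read by laser scanning cytometry; scored as signal increase over DMSO baseline for both agonists and antagonists.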 A digest of the protocol: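 Fluorescence increase, nuclear for agonists or whole-cell for antagonists, relative to DMSO vehicle, quantified by laser scanning cytometer after fixation and Draq5 staining. Readout from 24 h treatment of HEK293T cells carrying complementation-paired ER beta LBD (aa 310-547).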
Chain of Estrogen receptor beta (Homo sapiens) (Q92731 whole entry, looked up, the tested form may be a part): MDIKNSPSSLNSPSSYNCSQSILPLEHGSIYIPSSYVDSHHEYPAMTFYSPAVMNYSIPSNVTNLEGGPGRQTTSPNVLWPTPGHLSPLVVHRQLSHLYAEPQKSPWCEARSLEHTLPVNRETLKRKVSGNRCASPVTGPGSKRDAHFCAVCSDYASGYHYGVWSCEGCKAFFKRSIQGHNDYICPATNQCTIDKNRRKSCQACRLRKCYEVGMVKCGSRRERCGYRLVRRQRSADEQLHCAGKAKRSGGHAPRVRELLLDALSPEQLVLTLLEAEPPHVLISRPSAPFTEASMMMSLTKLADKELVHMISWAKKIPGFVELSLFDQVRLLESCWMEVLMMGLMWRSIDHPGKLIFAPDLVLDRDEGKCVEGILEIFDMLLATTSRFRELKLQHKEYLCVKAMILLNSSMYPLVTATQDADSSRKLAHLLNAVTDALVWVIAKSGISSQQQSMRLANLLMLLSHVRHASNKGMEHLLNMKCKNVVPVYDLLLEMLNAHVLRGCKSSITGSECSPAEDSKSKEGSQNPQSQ

Assay [4] deals with Estrogen receptor (Homo sapiens) (UniProt P03372). The experiment in a line: OT_ERa_GFPERaERE_0480: Odyssey Thera (OT) 8-hour HeLa Transcription Induction Assay for Estrogen Receptor (AID 2283381; active means hit-call score of the fitted dose curve at least 0.9, where 1 is the maximum; inactive means score below 0.9). The method in brief:
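Fluorescence microscopy with high-content image analysis measures ERE-driven GFP induction in HeLa cells at 8 h post-dose. Increases fitted against DMSO baseline.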

The target is the same in assay [5]. The experiment in a line: OT_ERa_GFPERaERE_0120: Odyssey Thera (OT) 2-hour HeLa Transcription Induction Assay for Estrogen Receptor (AID 2283382). A digest of the protocol: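 Fluorescence-microscopy images of the GFP-ERα/ERE reporter, scored by high-content image algorithms, give the readout. HeLa exposure lasted 2 h, and only signal increase over DMSO was fitted.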

Assay [6] deals with Peroxisome proliferator-activated receptor gamma (Homo sapiens) (UniProt P37231). The experiment in a line: OT_PPARg_PPARgSRC1_0480: Odyssey Thera (OT) 8-hour Protein-Complementation Assay for Peroxisome Proliferator-activated Receptor Gamma / SRC-1 Co-activator (AID 2283387).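 Further: nuclear to cytoplasmic split Venus YFP fluorescence ratio reporting PPARg SRC-1 interaction.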 The method in brief: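 Protein-fragment complementation of split Venus YFP reports PPARg/SRC-1 interaction in HEK293T (transfected 48 h before treatment), exposed 8 h. Readout: N/C fluorescence ratio at 488 nm from imaging, Draq5 for segmentation, positive fit relative to DMSO.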
Chain of Peroxisome proliferator-activated receptor gamma (Homo sapiens) (P37231 whole entry, looked up, the tested form may be a part): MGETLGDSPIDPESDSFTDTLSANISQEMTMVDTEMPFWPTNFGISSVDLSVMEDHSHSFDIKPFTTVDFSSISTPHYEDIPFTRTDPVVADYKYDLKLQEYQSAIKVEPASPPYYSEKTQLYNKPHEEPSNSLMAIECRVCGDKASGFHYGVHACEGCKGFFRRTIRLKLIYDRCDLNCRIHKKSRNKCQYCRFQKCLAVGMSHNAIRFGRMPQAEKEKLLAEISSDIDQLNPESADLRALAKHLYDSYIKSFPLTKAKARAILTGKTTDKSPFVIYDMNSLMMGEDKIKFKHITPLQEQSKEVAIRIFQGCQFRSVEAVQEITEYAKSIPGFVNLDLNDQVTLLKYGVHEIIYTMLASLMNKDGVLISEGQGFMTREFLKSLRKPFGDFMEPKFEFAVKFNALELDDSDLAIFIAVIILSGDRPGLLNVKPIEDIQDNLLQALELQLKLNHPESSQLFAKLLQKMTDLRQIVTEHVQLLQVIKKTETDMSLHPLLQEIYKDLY

For assay [7] the target is unchanged. The experiment in a line: OT_PPARg_PPARgSRC1_1440: Odyssey Thera (OT) 24-hour Protein-Complementation Assay for Peroxisome Proliferator-activated Receptor Gamma/ SRC-1 Co-activator (AID 2283388).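 Further: nuclear to cytoplasmic ratio of reconstituted Venus YFP fluorescence in fixed imaged cells.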 A digest of the protocol: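 Readout is the 488 nm N/C fluorescence ratio from fixed, Draq5-stained HEK293T cells after 24 h compound exposure. Cells carried transiently transfected PPARg and SRC-1 fused to Venus fragments, transfected 48 h before treatment.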

A short description of assay [8]: CEETOX_H295R_11DCORT: CeeTox H295R High-throughput Steroidogenesis Assay for 11-Deoxycortisol (11DCORT) (AID 2283432; active means hit-call score of the fitted dose curve at least 0.9, where 1 is the maximum; inactive means score below 0.9;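 on AC50: 11-deoxycortisol secreted into the medium measured by LC-MS/MS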). The settings on record: actives raise or lower the signal. A digest of the protocol: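 Human adrenal H295R cells were prestimulated with 10 uM forskolin for 48 h, then exposed to test chemical (0.1% DMSO final) for 48 h. Medium 11-deoxycortisol was quantified by MTBE extraction and HPLC-MS/MS; bidirectional fitting relative to DMSO.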

Assay [9] can be described thus: CEETOX_H295R_OHPREG: CeeTox H295R High-throughput Steroidogenesis Assay for OH-Pregnenolone (OHPREG) (AID 2283434; active means hit-call score of the fitted dose curve at least 0.9, where 1 is the maximum; inactive means score below 0.9). The settings on record: actives raise or lower the signal. The method in brief: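 Secreted 17alpha-hydroxypregnenolone measured by HPLC-MS/MS after liquid-liquid extraction. Human adrenal H295R cells received 48 h forskolin (10 uM) stimulation before 48 h chemical exposure at 0.1% final DMSO; MTT viability in same wells; bidirectional fit against DMSO.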

Assay [10] addresses human Dopamine Transporter (DAT), SLC6A3 (gene 6531) (UniProt Q01959). Put plainly: NVS_TR_hDAT: NovaScreen (NVS) Transporter Assay for human Dopamine Transporter (DAT) (AID 2283374).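 Further: activity means loss of bound radioligand signal relative to DMSO.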 The method in brief: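 Duplicate single-point screening at 25 uM preceded concentration-series follow-up of actives. Binding was measured by competitive displacement of a radioligand from DAT protein, filter-counted by scintillation 1 h after dosing. Decrease relative to DMSO taken as activity.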

The target in assay [11] is human Norepinephrine Transporter (NET), SLC6A2 (gene 6530) (UniProt P23975). Put plainly: NVS_TR_hNET: NovaScreen (NVS) Transporter Assay for human Norepinephrine Transporter (NET) (AID 2283377).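 Further: cell-free membrane protein extracted from CHO cells expressing human NET; displacement of radioligand from human NET seen as loss of scintillation signal.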 A digest of the protocol:
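Single-concentration duplicate screen at 25 uM, then concentration-response for actives; displacement of specific radioligand from human NET in CHO membrane extracts, filter-based scintillation detection at 1 h relative to DMSO.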

Assay [12] has as its system guinea pig Dopamine Transporter (DAT), gene 100714898. The experiment in a line: NVS_TR_gDAT: NovaScreen (NVS) Transporter Assay for guinea pig Dopamine Transporter (DAT) (AID 2283369).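 Further: active compounds lower bound radioligand signal relative to DMSO.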 The method in brief: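 Radioligand displacement on membranes from guinea pig striatum, 2 h exposure, bound label counted by filtration and scintillation. Tested at 25 uM in duplicate, then actives in concentration series to 50 uM; DMSO as negative control.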

The target of assay [13] is rat Serotonin Transporter (SERT), Slc6a4 (gene 25553) (UniProt P31652). The experiment in a line: NVS_TR_rSERT: NovaScreen (NVS) Transporter Assay for rat Serotonin Transporter (SERT) (AID 2283375). A digest of the protocol:
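Radioligand binding with competitive displacement on rat forebrain membrane preparations, counted by filtration and scintillation after 1 h. Primary single-point duplicates at 25 uM; active chemicals followed up in concentration-response. DMSO served as baseline.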

The target of assay [14] is Glucocorticoid receptor (Homo sapiens) (UniProt P04150). The experiment in a line: NVS_NR_hGR: NovaScreen (NVS) Nuclear Receptor Binding Assay for human Glucocorticoid Receptor (GR) (AID 2283363).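 Further: activity is loss of specific radioligand binding signal relative to DMSO.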 The method in brief: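 Compounds first tested in duplicate at 25 uM, actives followed up in concentration series. Binding to extracted GR protein measured as competitive radioligand displacement, filter scintillation read 16 h post-dosing, normalised to DMSO.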

The target of assay [15] is rat Androgen Receptor (AR), Ar (gene 24208) (UniProt P15207). Put plainly: NVS_NR_rAR: NovaScreen (NVS) Nuclear Receptor Binding Assay for rat Androgen Receptor (AR) (AID 2283366). The method in brief: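 Actives from a duplicate single-concentration (25 uM) primary run went on to concentration series. Displacement of radioligand was counted by filtration and scintillation, 18 h post-dose, using prostate extracts from testosterone-pretreated rats, with DMSO as baseline.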
Chain of rat Androgen Receptor (AR), Ar (gene 24208) (P15207 whole entry, looked up): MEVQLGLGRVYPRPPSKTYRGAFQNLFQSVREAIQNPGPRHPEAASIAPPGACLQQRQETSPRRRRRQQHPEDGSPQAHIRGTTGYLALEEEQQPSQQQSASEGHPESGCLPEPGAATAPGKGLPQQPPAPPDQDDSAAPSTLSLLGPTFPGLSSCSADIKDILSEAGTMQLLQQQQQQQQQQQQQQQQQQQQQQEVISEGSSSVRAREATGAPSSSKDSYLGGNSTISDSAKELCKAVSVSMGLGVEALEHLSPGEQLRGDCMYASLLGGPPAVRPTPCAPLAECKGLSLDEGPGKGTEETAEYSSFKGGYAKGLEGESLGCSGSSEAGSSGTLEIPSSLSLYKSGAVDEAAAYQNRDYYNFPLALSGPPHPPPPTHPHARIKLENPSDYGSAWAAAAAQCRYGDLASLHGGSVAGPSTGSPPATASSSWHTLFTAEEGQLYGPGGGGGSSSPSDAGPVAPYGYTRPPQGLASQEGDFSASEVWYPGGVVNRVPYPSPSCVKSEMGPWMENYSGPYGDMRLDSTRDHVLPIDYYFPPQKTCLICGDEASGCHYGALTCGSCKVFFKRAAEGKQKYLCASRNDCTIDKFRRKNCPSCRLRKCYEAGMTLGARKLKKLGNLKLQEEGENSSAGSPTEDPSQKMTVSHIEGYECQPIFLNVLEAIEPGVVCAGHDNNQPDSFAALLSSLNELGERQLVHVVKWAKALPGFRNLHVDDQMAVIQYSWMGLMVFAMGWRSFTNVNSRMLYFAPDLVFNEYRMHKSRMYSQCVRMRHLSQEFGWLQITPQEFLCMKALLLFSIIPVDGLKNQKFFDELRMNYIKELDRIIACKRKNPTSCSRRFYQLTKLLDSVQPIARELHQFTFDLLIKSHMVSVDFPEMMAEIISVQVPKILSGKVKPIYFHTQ

The target in assay [16] is Bile acid receptor (Homo sapiens) (UniProt Q96RI1). The experiment in a line: OT_FXR_FXRSRC1_0480: Odyssey Thera (OT) 8-hour HEK293T Protein-Complementation Assay for Farnesoid X receptor/SRC-1 Co-activator (AID 2283383). A digest of the protocol: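 Binding of FXR to coactivator SRC-1 was read as fluorescence from a reconstituted split reporter in HEK293T cells, 8 h after chemical addition. Only increases in signal versus DMSO were fit.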
Chain of Bile acid receptor (Homo sapiens) (Q96RI1 whole entry, looked up, the tested form may be a part): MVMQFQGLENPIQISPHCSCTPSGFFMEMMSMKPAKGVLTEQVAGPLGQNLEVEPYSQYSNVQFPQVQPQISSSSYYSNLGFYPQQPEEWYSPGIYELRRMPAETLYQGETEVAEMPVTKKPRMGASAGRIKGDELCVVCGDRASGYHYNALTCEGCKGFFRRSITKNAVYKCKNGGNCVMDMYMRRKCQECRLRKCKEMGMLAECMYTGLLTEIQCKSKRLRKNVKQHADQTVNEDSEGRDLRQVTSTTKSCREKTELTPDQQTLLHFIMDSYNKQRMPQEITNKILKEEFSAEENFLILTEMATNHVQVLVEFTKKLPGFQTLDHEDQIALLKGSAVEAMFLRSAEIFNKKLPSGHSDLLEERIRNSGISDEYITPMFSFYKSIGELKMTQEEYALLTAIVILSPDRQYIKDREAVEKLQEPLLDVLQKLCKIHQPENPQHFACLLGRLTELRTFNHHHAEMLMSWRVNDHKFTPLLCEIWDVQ

In assay [17] the target is Retinoic acid receptor alpha (Homo sapiens) (UniProt P10276). Put plainly: NVS_NR_hRARa_Agonist: NovaScreen (NVS) Nuclear Receptor Binding Assay for human Retinoic Acid Alpha Receptor Agonism (RAR) (AID 2283361). The method in brief: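 Agonist-mode TR-FRET binding format using extracted protein, measured at 2 h post-dosing. Initial duplicate single-point screen at 25 uM preceded concentration series for actives; activity was normalized to DMSO baseline.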

Assay [18] addresses human Thyroid Receptor Alpha (TRa), THRA (gene 7067) (UniProt P10827). Put plainly: NVS_NR_hTRa_Antagonist: NovaScreen (NVS) Nuclear Receptor Binding Assay for human Thyroid Receptor Alpha Antagonism (TRa) (AID 2283362).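 Further: activity is loss of signal relative to DMSO baseline.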 The method in brief: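 Actives from a duplicate 25 uM single-point screen were retested in concentration series. The cell-free antagonist-format binding assay was read by AlphaLISA chemiluminescence at 1 h, scored as signal loss relative to DMSO.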

The target in assay [19] is Bile acid receptor (Homo sapiens) (UniProt Q96RI1). The experiment in a line: OT_FXR_FXRSRC1_1440: Odyssey Thera (OT) 24-hour HEK293T Protein-Complementation Assay for Farnesoid X receptor/SRC-1 Co-activator (AID 2283384). The method in brief:
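Protein-fragment complementation: FXR and SRC-1 fused to reporter fragments that reassemble on interaction, read by fluorescence intensity. Human HEK293T cells measured 24 h post-dose; positive-direction fit versus DMSO.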

Molecules are shown by their SMILES. Inconclusive results are not listed. Active and inactive are the calls of the source. How the source made its calls, unless noted: active means hit-call score of the fitted dose curve at least 0.9, where 1 is the maximum; inconclusive means response in the unintended direction; inactive means score below 0.9.

Chain of mouse Estrogen Receptor alpha (Era), Esr1 (gene 13982) (P19785 whole entry, looked up): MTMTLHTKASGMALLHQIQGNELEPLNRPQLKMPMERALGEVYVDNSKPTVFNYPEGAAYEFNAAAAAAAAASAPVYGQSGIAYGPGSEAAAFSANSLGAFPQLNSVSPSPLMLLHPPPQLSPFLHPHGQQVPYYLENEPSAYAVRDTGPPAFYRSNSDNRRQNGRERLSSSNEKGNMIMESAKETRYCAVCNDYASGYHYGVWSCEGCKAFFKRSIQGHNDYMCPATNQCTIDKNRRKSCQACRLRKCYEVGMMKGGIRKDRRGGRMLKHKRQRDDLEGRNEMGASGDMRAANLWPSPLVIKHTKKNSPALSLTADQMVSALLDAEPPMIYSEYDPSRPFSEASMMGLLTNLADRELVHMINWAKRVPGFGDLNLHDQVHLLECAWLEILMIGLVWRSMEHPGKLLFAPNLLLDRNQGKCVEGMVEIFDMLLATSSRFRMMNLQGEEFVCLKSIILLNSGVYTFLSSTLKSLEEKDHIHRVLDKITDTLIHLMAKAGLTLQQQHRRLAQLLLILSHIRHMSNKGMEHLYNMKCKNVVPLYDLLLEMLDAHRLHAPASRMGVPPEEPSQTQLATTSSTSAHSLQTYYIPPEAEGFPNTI
Chain of human Dopamine Transporter (DAT), SLC6A3 (gene 6531) (Q01959 whole entry, looked up): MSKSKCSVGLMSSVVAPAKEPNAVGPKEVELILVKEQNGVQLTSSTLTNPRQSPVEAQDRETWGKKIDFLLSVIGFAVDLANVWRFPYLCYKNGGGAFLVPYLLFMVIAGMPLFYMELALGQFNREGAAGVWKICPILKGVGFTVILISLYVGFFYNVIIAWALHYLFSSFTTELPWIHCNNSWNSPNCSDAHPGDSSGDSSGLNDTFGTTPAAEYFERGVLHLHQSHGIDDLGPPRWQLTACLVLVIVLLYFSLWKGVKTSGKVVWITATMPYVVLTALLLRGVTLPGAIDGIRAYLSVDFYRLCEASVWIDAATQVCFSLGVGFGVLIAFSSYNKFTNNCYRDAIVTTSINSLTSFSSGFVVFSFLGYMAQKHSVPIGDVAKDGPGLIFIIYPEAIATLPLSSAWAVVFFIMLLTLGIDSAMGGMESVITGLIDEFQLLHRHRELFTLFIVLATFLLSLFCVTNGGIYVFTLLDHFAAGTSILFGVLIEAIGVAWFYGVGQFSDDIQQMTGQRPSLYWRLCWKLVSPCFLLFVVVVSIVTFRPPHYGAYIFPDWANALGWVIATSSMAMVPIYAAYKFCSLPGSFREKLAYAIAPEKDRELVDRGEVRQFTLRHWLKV
Chain of human Thyroid Receptor Alpha (TRa), THRA (gene 7067) (P10827 whole entry, looked up): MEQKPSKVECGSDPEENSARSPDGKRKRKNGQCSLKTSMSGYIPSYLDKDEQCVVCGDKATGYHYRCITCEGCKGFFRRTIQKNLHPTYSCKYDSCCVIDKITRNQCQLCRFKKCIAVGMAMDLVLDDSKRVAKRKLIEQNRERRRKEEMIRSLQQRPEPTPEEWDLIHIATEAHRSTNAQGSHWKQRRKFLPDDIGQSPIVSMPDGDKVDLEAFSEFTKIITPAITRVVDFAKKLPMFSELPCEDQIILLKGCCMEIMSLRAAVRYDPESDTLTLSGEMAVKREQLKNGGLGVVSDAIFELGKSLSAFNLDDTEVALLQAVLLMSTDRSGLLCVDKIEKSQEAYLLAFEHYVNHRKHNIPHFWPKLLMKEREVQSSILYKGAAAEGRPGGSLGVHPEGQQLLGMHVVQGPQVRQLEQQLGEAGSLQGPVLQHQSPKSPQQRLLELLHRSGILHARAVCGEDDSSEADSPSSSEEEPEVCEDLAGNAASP

`O=C1C=CC(=O)N1c1ccccc1`: the compound was called inactive in assay [1], in [2], in assay [3], in [4], in [5] and in assay [6]. Moreover, the compound was called inactive in [7], in assay [8] and in assay [9].

`Cc1cc(O)c(C(C)(C)C)cc1C(C)(C)C`: the concentration at half-maximal activity (AC50) is 23.7 µM (active) in assay [10] and 16.5 µM (active) in assay [11]. The call in assay [8] and in assay [9] was inactive.

As to `CSc1ccc(O)cc1C`, the concentration at half-maximal activity (AC50) is 19.4 µM (active) in assay [12], 33.9 µM (active) in assay [10] and 36.4 µM (active) in assay [11]. In addition, the compound was called inactive in assay [13], in [8] and in assay [9].

In the case of `CCN(CC)c1ccc(C=O)cc1`, the AC50 in [13] was 15.8 µM (active). The result in assay [8] and in [9] was inactive.

For the compound `O=C1c2c(O)ccc(Nc3ccc(CCO)cc3)c2C(=O)c2c([N+](=O)[O-])ccc(O)c21`, the AC50 in assay [14] is 23.5 µM (active).

As to `CCCCCCCC/C=C\CCCCCCCC(=O)OCC(O)CO` (centres undefined), the figures for the AC50 in assay [15] and in [16] were 34.8 µM (active) and 70.9 µM (active), respectively. Moreover, the compound was classed as inactive in [2], in [3], in [4], in [5], in assay [6] and in assay [7].

In the case of `O=C1c2ccccc2C(=O)c2c(Cl)cccc21`, the compound was called inactive in assay [15], in [8] and in assay [9].

Consider `CCN=c1cc2oc3cc(NCC)c(C)cc3c(-c3ccccc3C(=O)OCC)c-2cc1C`, for which the AC50 in [17] is 18.1 µM (active); in assay [18], 38.3 µM (active); in assay [14] it was 9.39 µM (active); in [15], 6.57 µM (active); in assay [1], 25 µM (active); in assay [3], 76.4 µM (active). Moreover, the AC50 was 1.36 µM (active) in assay [16] and 4.08 µM (active) in [7]. Also, the result in [2], in assay [4], in assay [5], in [19] and in assay [6] was inactive.

On to `O=C1C=CC(=O)N1c1ccc(Cc2ccc(N3C(=O)C=CC3=O)cc2)cc1`, for which the AC50 in [12] was 11.3 µM (active). The compound was classed as inactive in [10].

As to `CCn1c2ccccc2c2ccccc21`, the outcome in assay [10] and in [9] was inactive. Further, the AC50 in [8] is 50 µM (active).

Regarding `O=C(c1ccccc1)c1ccc(Cl)cc1`, the AC50 in [10] is 20.2 µM (active). The compound was called inactive in [8] and in assay [9].

As to `COCCOCCC[Si](C)(O[Si](C)(C)C)O[Si](C)(C)C`, the outcome in [1], in [2], in [4], in assay [5], in assay [19] and in assay [6] was inactive. For the same compound, the result in [7] was inactive. In addition, the AC50 in assay [3] is 53.3 µM (active); in assay [16] it was 50 µM (active).

As a reminder, the AC50 is the concentration at which the activity in the assay is half-maximal.
